# Test results from PubChem BioAssay (NCATS).
# A number with no mark means an inactive call. The rule behind the calls is not given here.
# System: HIV-1 nucleocapsid protein NCp7 (binding to TG oligonucleotide)
# Assay: HIV Nucleocapsid (AID 346);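 note: potency is for inhibitors that block NC binding and lower polarization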
# Details: HIV-1 NC / fluorescein-TGTGTGTG probe, fluorescence polarization
# In short: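 Fluorescence polarization readout: labelled TG4xF oligo (10 nM) with 100 nM nucleocapsid protein, high-salt (250mM NaCl) Hepes pH 7.5 buffer containing zinc and fresh reducing agents. Compounds added by pin tool; incubation 1 hr, room temperature.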
# Potency is the fitted concentration of half-maximal effect.
row,SMILES,Potency [µM]
1,CC(=O)N1CCC2(CC1)CCN(C(=O)Nc1cccc(F)c1)CC2,> 20
2,c1cn(-c2cc(-c3ccc4c(c3)OCO4)ncn2)cn1,> 20
3,CS(=O)(=O)N1CCC2(CCN(Cc3ccc(C#N)cc3)CC2)CC1,> 20
4,Cc1cnc(CNc2ccnc(-c3ccccc3CN(C)C)n2)cn1,> 20
5,COCCn1c(=O)c(C)nc2cnc(Nc3ccccc3)nc21,> 20
6,COc1ccc2[nH]cc(CCNc3ncncc3-c3ccccc3Cl)c2c1,> 20
7,Cc1ccccc1-c1ccc2ncnc(NCCN3CCOCC3)c2c1,> 20
8,CN(C)c1ncc2nc(-c3cc(F)cc(F)c3)c(=O)n(C)c2n1,> 20
9,COc1ccccc1-c1cc(Nc2ccn[nH]2)ncn1,> 20
10,O=c1c(-c2cc(F)cc(F)c2)nc2cnc(N3CCOCC3)nc2n1CCc1ccccc1,> 20
11,CC(=O)N1CCC2(CCCN(c3ccccn3)C2)CC1,> 20
12,Cc1cnc(CNc2ncnc3ccc(-c4c(C)noc4C)cc23)cn1,> 20
13,COCCn1c(=O)c(-c2cc(F)cc(F)c2)nc2cnc(N3CCOCC3)nc21,> 20
14,O=C(c1csnn1)N1CCC2(CC1)CN(C(c1ccccc1)c1ccccc1)C2,> 20
15,COc1ccc(C(=O)N2CCC3(CCCN(Cc4ccccc4)C3)CC2)cc1,> 20
16,CC(C)NC(=O)N1CC[C@@]2(CCCN(C(=O)Oc3ccccc3)C2)C1,> 20
